# Measured values published in article PMC4552634, “A New Set of Chemical Starting Points with Plasmodium falciparum Transmission-Blocking Potential for Antimalarial Drug Discovery” (PLoS ONE, 2015).
# In all, about 13,000 compounds went through this assay and about 3,200 (25%) showed an effect of 50% or more. The list shows a part of the results.
# Tested on: P. falciparum stage V gametocytes
# Set-up: BacTiter-Glo ATP luminescence viability of purified stage V gametocytes in 384-well plates, per cent inhibition versus DMSO
# Settings: 48 h, 5 µM; inhibitor
row,SMILES,% Inhibition
1,CCN(CC)C(=O)c1cccc(C=Cc2ccc(-c3c(C)[nH]c(C)c(Cl)c3=O)cc2)c1 [TCMDC-135819],53.1%
2,CCc1ccc(NC(=O)N(CCCn2ccnc2)Cc2csc(-c3ccc(CNCc4ccccc4)cc3)n2)cc1 [TCMDC-141797],5.722%
3,Cc1cccc(CCCNC(=O)CN(c2cccc(C(F)(F)F)c2)S(=O)(=O)c2ccc(C(F)(F)F)cc2)c1 [TCMDC-136508],-41.52%
4,COc1ccc2ncc(Cl)c(CCN3C[C@H](CNCc4ccc5c(n4)NC(=O)CS5)[C@H](O)C3)c2n1 [TCMDC-136241],10.16%
5,COc1cccc(C(=O)Nc2ccc(-c3nc4ccccc4[nH]3)cc2)c1 [TCMDC-124429],5.991%
6,CC(C)CC(=O)N1CCNC[C@@H]1C(=O)NCc1ccc(Cl)c(Cl)c1 [TCMDC-141242],45.03%
7,NC(=O)CN1CC=C(c2c[nH]c3ccc(Br)cc23)CC1 [TCMDC-131969],-24.55%
8,O=C1c2ccccc2CN1CCCN1CCC(Oc2ccc(F)cc2)CC1 [TCMDC-141252],-41.1%
9,O=C(c1c(-c2[nH]c3ccccc3c2C(=O)C(F)(F)F)[nH]c2ccccc12)C(F)(F)F [TCMDC-125831],0.8709%
10,COc1cc(Cc2cnc(N)nc2N)cc(OCCCC(=O)O)c1OC [TCMDC-137359],3.526%
11,Cc1ccc(NC(=O)N2CCCN(CCCCCNC(=O)/C=C/c3ccc(Cl)c(Cl)c3)CC2)cc1C [TCMDC-135747],-47.01%
12,Cc1[nH]c2cc(Cl)ccc2c1C1=CCN(CCN2CCOc3c(Br)cccc3C2=O)CC1 [TCMDC-140966],-20.54%
13,O=C(/C=C/c1ccccc1F)NC1CCC(CCN2CCc3ccc(-c4cccnc4)cc3CC2)CC1 (stereo not drawn) [TCMDC-140229],-63.4%
14,NC(N)=NC(=O)Nc1ccc(Cl)c([N+](=O)[O-])c1 [TCMDC-137567],-21.87%
15,NC(=O)c1cccc(C(=O)Nc2cccc(-c3cccc(-c4nc5ccccc5[nH]4)c3)c2)c1 [TCMDC-132194],0.2723%
16,O=C(Nc1ccccc1)c1cccc(Nc2nccc(Nc3ccc(Oc4ccccc4)cc3)n2)c1 [TCMDC-138561],74.26%
17,Cc1cccc2[nH]c(-c3cccc(-c4cccc(NC(=O)c5cnn6cccnc56)c4)c3)nc12 [TCMDC-136867],-0.6551%
18,Cc1cc2ncc(C(N)=O)c(Nc3ccc(N4CCOCC4)cc3)c2cc1S(C)(=O)=O.Cl [TCMDC-135825],-8.581%
19,O=C(NCc1cccc2ccccc12)C1CCCN(C(=O)c2ccc(O)c(-c3ccc(Cl)c(Cl)c3)c2)C1 (stereo not drawn) [TCMDC-140894],15.24%
20,Cc1ccc(OCCCCONC(=O)c2ccccc2)cc1 [TCMDC-131756],2.332%
21,CC(C)CN1CCCN(Cc2cccc(NC(=O)c3ccc(-c4ccccc4)cc3)c2)CC1 [TCMDC-141841],-91.11%
22,C=C[C@H]1CN(CCCCCCC)CC[C@H]1CC(=O)Nc1cnnc2ccc(OC)cc12 [TCMDC-139791],45.94%
23,CC(C)N1CCN(C(=O)c2ccc(CN(C)CCCN3CCN(c4cccc(Cl)c4Cl)CC3)s2)CC1 [TCMDC-136526],84.79%
24,O=C(Nc1ccc2c(c1)OCCO2)c1cc(-c2cccnc2)nc2ccc(Cl)cc12 [TCMDC-124362],-23.33%
25,COc1cc(COc2c(C)nc(N)nc2N)cc(OC)c1OC [TCMDC-131346],7.837%
26,Cc1ccc(C(=O)Nc2cc(S(=O)(=O)N3CCCC3)ccc2OCC(F)(F)F)cc1 [TCMDC-124325],-29.62%

row,SMILES,% Inhibition
1,CC(C)(C)c1ccc(CN2CCCCC(NC(=O)c3cc(-c4ccccc4Cl)cs3)C2)cc1 (centres unmarked) [TCMDC-134467],-60.63%
2,N#Cc1cc(C(=O)Nc2ccccc2)c(N)nc1SCC(=O)NC(c1ccccc1)c1cccs1 (centres unmarked) [TCMDC-124880],-24.84%
3,NC(N)=NN=Cc1c2ccccc2c(Cl)c2cc(Cl)ccc12 [TCMDC-137903],96.19%
4,CC(C)(C)C(=O)Nc1ccc(C(=O)Nc2cccc(-c3nc4ccccc4[nH]3)c2)cc1 [TCMDC-123720],-0.3051%
5,O=C(Nc1ccccc1C(F)(F)F)Nc1nn(Cc2c(F)cccc2Cl)cc1Br [TCMDC-124365],-20.4%
6,Cc1cccc2[nH]c(-c3ccc(-c4cccc(NC(=O)C(=O)c5cccn5C)c4)cc3)nc12 [TCMDC-136907],90.5%
7,C=CCc1ccccc1OCC(O)CN(C1CCCCC1)C1CCCCC1 (centres unmarked) [TCMDC-123906],-42.05%
8,COc1ccc2nccc([C@@H](O)CN3CCC(NC(=O)/C=C/c4c[nH]c5c(C)cccc45)CC3)c2c1 [TCMDC-141000],-6.826%
9,NC(=O)C1CCN(Cc2ccc(-c3cccc(-c4nc5ccc(F)cc5[nH]4)c3)cc2)CC1 [TCMDC-132689],-35.18%
10,COc1cc(Cc2cnc(N)nc2N)cc(OCCCOc2ccccc2)c1OC [TCMDC-137687],38.19%
11,O=C(Cc1ccc(NC(=O)c2ccc(O)c(-c3cccc([N+](=O)[O-])c3)c2)cc1)NCCN1CCCCC1 [TCMDC-140797],2.849%
12,CCCCOc1ccccc1C(=O)NCc1csc(-c2ccccc2)n1 [TCMDC-124914],34.72%
13,CN1CCN(Cc2ccc(-c3ccc4c(Nc5cc(O)c(Cl)cc5F)ccnc4c3)o2)CC1 [TCMDC-138446],74.65%
14,CC(C)N(CC(=O)c1ccc(O)c(C(=O)O)c1)Cc1ccccc1 [TCMDC-131774],0.6957%
15,CS(=O)(=O)O.Nc1nc(NCC2CCC(CNS(=O)(=O)c3cccc4ccccc34)CC2)nc2ccccc12 (stereo not drawn) [TCMDC-124251],-1.432%
16,CCOC(=O)c1ccc(NC(=O)N[C@H]2CCN(CCCCCNC(=O)/C=C/c3ccc(Cl)c(Cl)c3)C2)cc1 [TCMDC-139511],97.51%
17,Nc1ncnc2cc(-c3cccc(S(N)(=O)=O)c3)sc12 [TCMDC-135294],-17.5%
18,COc1ccc(C2CC(=O)C3=C(C2)NC(C)=C(C(=O)OC2CCCC2)C3c2cccc(O)c2)cc1 (stereo not drawn) [TCMDC-125631],10.18%
19,CC(C)CC(NC(=O)c1cccc(OCCN2CCOCC2)c1)C(=O)NC(/C=N/NC(=O)c1ccccc1)CCc1ccccc1 (centres unmarked) [TCMDC-135464],15.6%
20,c1ccc2[nH]c(-c3ccc(-c4ccc(CN5CCCCC5)cc4)cc3)nc2c1 [TCMDC-133906],32.64%
21,CCCCCC(=O)NCC(NCCCNc1cc(=O)c2ccccc2[nH]1)c1cc(Br)cc(Br)c1 (centres unmarked) [TCMDC-140316],24.17%
22,COc1c(C(=O)NC2CCN(Cc3ccccc3)C2)cnc2ccccc12 (stereo not drawn) [TCMDC-138996],-11.57%
23,NCC1CCCN1Cc1ccc(-c2ccc(-c3nc4ccc(C(F)(F)F)cc4[nH]3)cc2)cc1 (centres unmarked) [TCMDC-132995],50.61%
24,Cc1ccc2nc(C)cc(N/N=C/c3cccc([N+](=O)[O-])c3)c2c1 [TCMDC-142069],66.26%
25,O=c1cc(NCCCNCc2ccc(C(F)(F)F)cc2F)[nH]c2ccccc12 [TCMDC-139427],7.285%
26,Cn1c(C2CC3CCC(C2)N3CC2CCC(NC(=O)/C=C/c3ccc(Cl)c(Cl)c3)CC2)nc2ccccc21 (centres unmarked) [TCMDC-140342],-2.342%

row,SMILES,% Inhibition
1,Oc1ccc2[nH]cc(C3CCN(CCCCCCCCCN4CCC(c5c[nH]c6ccc(O)cc56)CC4)CC3)c2c1 [TCMDC-139003],74.24%
2,Cc1ccc(N2CCc3c(-c4cc5cccnc5nc4C)cc(C)nc32)c(Cl)c1 [TCMDC-136379],19.51%
3,O=C(C=Cc1ccc(F)cc1)N1CCN(S(=O)(=O)c2ccc(Cl)cc2)CC1 [TCMDC-125028],63.42%
4,CON(C)C(=O)[C@@H](CCCCNC(=O)OCc1ccccc1)NC(=O)OC(C)(C)C [TCMDC-132004],-2.99%
5,Cc1[nH]c2ccccc2c1C1=CCN(CCCCC2(C)C(=O)Nc3ccccc32)CC1 (centres unmarked) [TCMDC-140740],-83.27%
6,CCc1cn2c3c(cc(C(=O)N[C@@H](Cc4ccccc4)[C@H](O)CNC(C)C)cc13)N(C)S(=O)(=O)C2 [TCMDC-135401],-18.09%
7,O=C(/C=C/c1cccc2ccccc12)NCCCCCN1CCC(c2c[nH]c3ccccc23)CC1 [TCMDC-139208],101.3%
8,COc1cccc(C(=O)NC(c2ccc(Cl)cc2Cl)c2cc(Cl)c3cccnc3c2O)c1 (centres unmarked) [TCMDC-124342],31.32%
9,COc1ccc(CC2(c3ccc(F)cc3)N=C(N)N(CCCc3ccccc3)C2=O)cc1 (centres unmarked) [TCMDC-136462],-20.11%
10,CC(C)(C(=O)Nc1ccc(C2CCC(NCC3CC3)CC2)c(Cl)c1)c1ccc(C(F)(F)F)cc1 (centres unmarked) [TCMDC-134642],92.31%
11,N#Cc1ccc2[nH]cc(CN3CCC4(CC3)CN(CCNCc3ccccc3)C(=O)O4)c2c1 [TCMDC-136732],-34.87%
12,CN(C)c1ccc(C(c2ccc(N(C)C)cc2)c2cc([N+](=O)[O-])ccc2Cl)cc1 [TCMDC-124088],-4.747%
13,O=S(=O)(c1ccc(OC(F)(F)F)cc1)C1CC2CCC(C1)N2S(=O)(=O)c1ccc(Cl)c(C(F)(F)F)c1 (centres unmarked) [TCMDC-134267],71.42%
14,Cn1nc(-c2ccc(CNC3CCc4ccccc43)cc2)c2cnc(NCCCN3CCCC3)nc21 (stereo not drawn) [TCMDC-135036],65.55%
15,COC(=O)c1cccc(CNCc2ccc(-c3ccc(-c4nc5cccc(C)c5[nH]4)s3)cc2)c1.O=C(O)C(F)(F)F [TCMDC-132950],57.35%
16,CCOc1cc(C)ccc1C1CCN(CCCCNC(=O)c2ccc(-c3ccc(Cl)cn3)cc2)CC1 [TCMDC-138562],-60.76%
17,CCCc1c(C(=O)Nc2ccc3c(c2)CCN(C2CCC2)CC3)cnn1-c1ccc(Cl)cc1 [TCMDC-136081],40.23%
18,O=C(Nc1ccc2c(c1)CN(Cc1ccc(N3CCCC3)o1)CCC2)c1cncs1 [TCMDC-134724],-13.68%
19,Cc1ccc(Oc2ncccc2C(=O)Nc2cccc3cccnc23)c(C)c1 [TCMDC-125499],-13.13%
20,O=C(NCCN1CCCCC1)c1cccc(Nc2nccc(Nc3ccc(Oc4ccccc4)cc3)n2)c1 [TCMDC-138603],19.36%
21,CCOc1ccc2ccccc2c1CNCCCCCCNCc1c(OCC)ccc2ccccc12 [TCMDC-137791],117.2%
22,N#CC1(c2ccccc2)CCN(c2nc(NCCCN3CCCC3=O)nc(N3CCCC4CCCCC43)n2)CC1 (centres unmarked) [TCMDC-139927],-17.2%
23,COc1ccc(C(=O)N2CCC3(CC2)C(=O)N(CC(=O)NCC2CCCCC2)CN3c2ccccc2)c(OC)c1 [TCMDC-125170],-47.66%
24,Cc1ccc(-c2nc(Nc3ccncc3)c3ccccc3n2)s1 [TCMDC-134482],16.52%
25,CC(C)CNCc1ccc(-c2cccc(CN(CCN(C)C)C(=O)CCC3CCCC3)c2)cc1 [TCMDC-140553],109.4%
